Pf growth 96h = Primary qHTS for delayed death inhibitors of the malarial parasite plastid, 96 hour incubation; Potency, µM (highest dose often 28.7 µM), most hits filed as inhibitors; P. falciparum luciferase reporter growth, 96 h; 6.9% of 320,000 active
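Delayed-death screen, second-generation endpoint: infected erythrocytes, 2% hematocrit, 0.05% parasitemia final; 96 hours at 37 C, 5% CO2; luciferase detection reagent; luminescence decrease equals reduced growth.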
HCMV inh = qHTS Assay for inhibitors of the human cytomegalovirus (HCMV) | HFF cells, HCMV-luciferase reporter, 72 h; stronger effect = lower value | AID 1259415, 2018 | activity change, negative = inhibition, % at 57.5 µM | 4.5% of 410,000 active; in the data active = activity change below about -60%; inconclusive = no clear call, values can overlap the other calls; inactive = above about -39%
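HFF cells seeded 16 h at 37C, treated with compounds, infected with luciferase-reporter HCMV at MOI 1 PFU/cell; luciferase read at 72 h post infection, normalized to buffer-only and Salinomycin controls.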
Pf growth 48h = Primary qHTS for delayed death inhibitors of the malarial parasite plastid, 48 hour incubation; P. falciparum luciferase growth in erythrocytes, 48 h; Potency, µM (top dose mostly 28.7 µM), hits mostly inhibitors; 5.9% of 310,000 active; AID 504832, 2011
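In quantitative HTS format, infected erythrocytes bearing luciferase-reporter parasites were treated for a single generation at 37 C. Luminescence after adding detection reagent served as the growth measure.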
Shiga toxin inh = A qHTS for Small Molecule Inhibitors of Shiga Toxin; Vero cells, Shiga toxin protein synthesis inhibition reporter; inhibition, % at 38.7 µM; 9.2% of 290,000 active; in the data active = inhibition mostly above about 28%, no sharp cut-off; inactive = mostly below about 43%
Cycloheximide cs = Cycloheximide Counterscreen for Small Molecule Inhibitors of Shiga Toxin | cell reporter, cycloheximide protein synthesis inhibition counterscreen | max response, % | 12% of 300,000 active | AID 2314, 2010; in the data active = max response mostly above about 13%, no sharp cut-off; inactive = mostly below about 14%; also: read at 38.3 µM for the half of the compounds with a filed dose
HCV inh = qHTS Assay for Inhibitors of Hepatitis C Virus (HCV). 3.4% of 340,000 active. AID 651820, 2012. Potency, µM (series often up to 41.8 µM), hits mostly inhibitors. Huh7.5.1 HCVcc-Cre infection, luciferase reporter, 44 h
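HCVcc-Cre virus at an moi near 0.5 was added right after compound to cells cultured 4 h from seeding (1,000 cells/well). Luciferase activity was determined 44 h later, 15 min after substrate addition at RT.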
Numbers stand for hits; [ ] = another dose, or the depositor's remark. Sampled rows, rich in hits. Any-hit rate of the full collection: about 21%. Unless noted, calls follow the shape of the dose curve; as a rule, active = well fitted inhibition curve with a large enough effect; inconclusive = small, poorly fitted or top-dose-only effect, or another doubt; inactive = no such curve, though single readings can be large or run the other way.

Results for CC(=O)Nc1ccc(-c2cn3cc(C)ccc3n2)cc1 ?
Pf growth 96h: inactive; HCMV inh: inactive; Pf growth 48h: inactive; Shiga toxin inh: 61; Cycloheximide cs: 42; HCV inh: inactive

How did CC(C)Nc1oc(-c2cccc3ccccc23)nc1C#N do in these assays?
Pf growth 96h: inactive; HCMV inh: inactive; Pf growth 48h: inconclusive; Shiga toxin inh: 84.3; Cycloheximide cs: 30.0; HCV inh: inconclusive

How did Cc1cc(C)cc(NC(=O)CN2CCN(c3ccccc3)CC2)c1 do in these assays?
Pf growth 96h: inactive; HCMV inh: inactive; Pf growth 48h: inactive[0.00184 µM]; Shiga toxin inh: inactive; Cycloheximide cs: inactive; HCV inh: inactive

Results for OC(CSc1ccc(F)cc1)CN1CCN(c2ccccc2)CC1 (stereo not drawn) ?
Pf growth 96h: inactive; HCMV inh: inactive; Pf growth 48h: inactive; Shiga toxin inh: inactive; Cycloheximide cs: inactive; HCV inh: inactive

How did Cc1nn(CCOc2ccccc2)c(=O)n1-c1ccc(F)cc1 do in these assays?
Pf growth 96h: inactive; HCMV inh: inactive; Pf growth 48h: inactive; Shiga toxin inh: 62; Cycloheximide cs: 32; HCV inh: inactive

How did CC(C)CC(COCc1ccc(F)cc1)N1CCN(C(=O)c2cccc(C(F)(F)F)c2)CCC1=O (stereo not drawn) do in these assays?
Pf growth 96h: 13µM; HCMV inh: inactive; Pf growth 48h: inconclusive; Shiga toxin inh: inactive; Cycloheximide cs: inactive; HCV inh: inactive

What do the screens show for `COc1ccc(-c2nc(-c3cccc(C)c3)no2)cc1OC`?
HCMV inh: inactive; Pf growth 48h: inactive; Shiga toxin inh: 60; Cycloheximide cs: 25; HCV inh: inactive

How did C=CCN1C(=O)NC(=O)/C(=C\c2ccc(-c3ccccc3[N+](=O)[O-])o2)C1=O do in these assays?
Pf growth 96h: inactive; HCMV inh: inactive; Pf growth 48h: inactive; Shiga toxin inh: inactive; Cycloheximide cs: inactive; HCV inh: inactive

Results for COc1cc(NC(=O)c2cnc(NCc3ccccc3)nc2C)cc(OC)c1OC ?
Pf growth 96h: inactive; HCMV inh: inactive; Pf growth 48h: inconclusive; Shiga toxin inh: inactive; Cycloheximide cs: inactive; HCV inh: 3.55µM

What do the screens show for `Cc1cccc(N2CCN(C(=O)C3CCN(S(=O)(=O)c4cccc5nsnc45)CC3)CC2C)c1` (stereo not drawn)?
Pf growth 96h: inactive; HCMV inh: inconclusive; Pf growth 48h: inconclusive; Shiga toxin inh: inactive; Cycloheximide cs: inactive; HCV inh: 11µM

What do the screens show for `CCOCCn1c(=O)c2c(nc3n2CCN3c2ccc(C)c(C)c2)n(C)c1=O`?
Pf growth 96h: inactive; HCMV inh: inactive; Pf growth 48h: inactive

Results for Nc1c(N(CCC2=CCCCC2)C(=O)c2ccccc2F)c(=O)[nH]c(=O)n1Cc1ccccc1 ?
Pf growth 96h: inconclusive; HCMV inh: inactive; Pf growth 48h: inconclusive; HCV inh: inactive

How did COc1cc(NC(=O)CSc2nnc3ccccn23)cc(OC)c1 do in these assays?
Pf growth 96h: inconclusive; HCMV inh: inactive; Pf growth 48h: inactive; HCV inh: inactive

Results for CNC(=O)c1ccc(-c2ccccc2)s1 ?
Pf growth 96h: inactive; HCMV inh: inactive; Pf growth 48h: inactive; Shiga toxin inh: 69; Cycloheximide cs: 34; HCV inh: inconclusive

How did Cc1cccc(Cc2nnc(CCC(=O)N(C)C3CCOC3)o2)c1 (stereo not drawn) do in these assays?
Pf growth 96h: inconclusive; HCMV inh: -70.2; Pf growth 48h: inactive; Shiga toxin inh: 71.1; Cycloheximide cs: 27.0; HCV inh: inactive

Results for Cc1ccc(C(=O)c2cn(Cc3ccc(F)cc3)c3nc(C)ccc3c2=O)cc1 ?
HCMV inh: inactive

What do the screens show for `O=C(CCSc1nc(-c2ccco2)cc(C(F)(F)F)n1)Nc1cccc(O)c1`?
HCMV inh: inactive

What do the screens show for `Cc1cc(OCC(=O)NC(C)(C)C)ccc1Cl`?
Pf growth 96h: inactive; HCMV inh: inactive; Pf growth 48h: inactive; Shiga toxin inh: 21.8; Cycloheximide cs: 50.7; HCV inh: inactive

Results for CCOc1ccccc1OCCNC(C)Cc1ccc(OC)c(S(N)(=O)=O)c1 (stereo not drawn) ?
HCMV inh: inactive

What do the screens show for `C=CCNc1oc(-c2cccc3ccccc23)nc1C#N`?
Pf growth 96h: inconclusive; HCMV inh: inactive; Pf growth 48h: inactive; Shiga toxin inh: 44.8; Cycloheximide cs: 45.6; HCV inh: 6.31µM

What do the screens show for `CCN1CCN(c2cc(C)c3cc(NC(=O)c4cccs4)ccc3n2)CC1`?
Pf growth 96h: inconclusive; HCMV inh: inactive; Pf growth 48h: 2.1µM; Shiga toxin inh: inactive; Cycloheximide cs: 21; HCV inh: inconclusive

Results for O=C(Nc1ccccc1)N1CCCN(c2ccc(C(F)(F)F)cn2)CC1 ?
Pf growth 96h: inactive; HCMV inh: -65.9; Pf growth 48h: inconclusive; Shiga toxin inh: inactive; Cycloheximide cs: inactive; HCV inh: 11.2µM

Results for COc1cccc(C2=NN(C(=O)c3ccco3)C(c3ccco3)C2)c1 (stereo not drawn) ?
Pf growth 96h: inactive; HCMV inh: inactive; Pf growth 48h: inactive; Shiga toxin inh: 72; Cycloheximide cs: 29; HCV inh: inconclusive

How did COc1ccccc1CCNC(=O)C1CCC(=O)N(Cc2ccccc2OC)C1 (stereo not drawn) do in these assays?
Pf growth 96h: inactive; HCMV inh: inactive; Pf growth 48h: inactive; Shiga toxin inh: inactive; Cycloheximide cs: 15; HCV inh: inactive

Results for COC(=O)c1c(NC(=O)CSc2ncnc3[nH]ncc23)sc2c1CCC2 ?
Pf growth 96h: inactive; HCMV inh: -81; Pf growth 48h: inactive; Shiga toxin inh: inactive; Cycloheximide cs: inactive; HCV inh: inactive

What do the screens show for `COc1ccccc1CNC(=O)Cn1cccc1C(=O)c1ccccc1`?
Pf growth 96h: inactive; HCMV inh: inactive; Pf growth 48h: inactive; Shiga toxin inh: 48; Cycloheximide cs: inactive; HCV inh: inactive

What do the screens show for `Cc1ccc2c(c1)N(S(=O)(=O)c1ccc(CN3C(=O)c4cccnc4C3=O)cc1)CCO2`?
Pf growth 96h: inconclusive; HCMV inh: inactive; Pf growth 48h: inactive; Shiga toxin inh: inactive; Cycloheximide cs: inactive; HCV inh: inactive

How did CCOC(=O)C1=C(CC)NC2=C(C(=O)CCC2)C1c1ccc(OC)c(OC)c1 (stereo not drawn) do in these assays?
HCMV inh: inactive; Pf growth 48h: 7.4µM; Shiga toxin inh: inactive; Cycloheximide cs: inactive; HCV inh: inactive

Results for COc1ccc(-n2c(=O)c3c(c4cc(OC)ccc4n3C)n(Cc3cc(C)ccc3C)c2=O)cc1 ?
HCMV inh: inactive

Results for COc1cc(C)ccc1NC(=O)Cc1csc(NC(=O)Nc2ccccc2OC)n1 ?
Pf growth 96h: inconclusive; HCMV inh: inactive; Pf growth 48h: inconclusive; HCV inh: 8.91µM

What do the screens show for `CCCCCC(=O)Nc1cccc(C2=NOC3(C2)C[C@@H](C(N)=O)N(C(=O)CC(c2ccccc2)c2ccccc2)C3)c1` (stereo partly drawn)?
Pf growth 96h: inconclusive; HCMV inh: inactive; Pf growth 48h: inactive; Shiga toxin inh: inactive; Cycloheximide cs: inactive; HCV inh: inconclusive

Results for O=C(/C=C/c1ccc(O)cc1)OC[C@H]1O[C@@H](Oc2c(-c3ccc(O)cc3)oc3cc(O)cc(O)c3c2=O)[C@H](O)[C@@H](O)[C@@H]1O ?
Shiga toxin inh: inactive; Cycloheximide cs: inactive

What do the screens show for `O=C(Nc1cc(F)cc(F)c1)c1ccc(NCCCN2CCCCCC2)c([N+](=O)[O-])c1`?
Pf growth 96h: inconclusive; HCMV inh: inactive; Pf growth 48h: inconclusive; Shiga toxin inh: inactive; Cycloheximide cs: inactive; HCV inh: inconclusive

What do the screens show for `O=C(NC1CCN(C(=O)Nc2cccc(Cl)c2)CC1)c1ccccc1`?
Pf growth 96h: inconclusive; HCMV inh: inactive; Pf growth 48h: inactive; Shiga toxin inh: inactive; Cycloheximide cs: inactive; HCV inh: inactive
